Screening data as filed in PubChem.
Compounds with a hit are over-represented: about 1.1% of the library has one in this group of screens.
NTR1 ag – agonists of human neurotensin receptor NTR1; NTR1-U2OS beta-arrestin-GFP spot imaging, agonist mode; activation, % at 20 µM; hit rate 0.17% among 330,000; AID 493036;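 active means activation at or above 40% of the spot to cytoplasm intensity ratio, with at least 20 cells analyzed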;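 further: 0% = DMSO without peptide and 100% = 100 nM NTR1 peptide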
Target sequence (P30989 whole entry, looked up): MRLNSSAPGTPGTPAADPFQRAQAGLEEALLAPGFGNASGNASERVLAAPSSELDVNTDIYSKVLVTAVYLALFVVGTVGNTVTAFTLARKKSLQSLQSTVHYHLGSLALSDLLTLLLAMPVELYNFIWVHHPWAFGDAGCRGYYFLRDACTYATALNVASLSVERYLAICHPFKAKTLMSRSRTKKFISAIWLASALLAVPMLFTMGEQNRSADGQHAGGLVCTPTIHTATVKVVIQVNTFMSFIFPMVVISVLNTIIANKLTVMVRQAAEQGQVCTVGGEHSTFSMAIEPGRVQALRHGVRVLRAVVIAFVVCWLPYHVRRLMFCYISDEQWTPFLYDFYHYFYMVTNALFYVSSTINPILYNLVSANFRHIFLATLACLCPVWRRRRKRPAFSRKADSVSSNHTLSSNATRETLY
AI-2 QS modul – modulators of Vibrio harveyi AI-2 quorum sensing system. Vibrio harveyi JMH597 AI-2 luminescence/OD600 ratio, 9 h; active compounds read low; strain lacks LuxN and CqsS sensors; 0 = neutral-control median. activity change, % at 7.5 µM. hit rate 0.4% among 300,000. AID 2094; in the data active means activity change below about -75%, passing the limit was not always enough;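 further: luminescence divided by OD600 gain over 9 h not by final OD600 alone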
DSG3 Ab inh – human desmoglein-3 autoantibody binding inhibition | hit rate 0.48% among 310,000 | P32926 | binding (percent of control), % at 10 µM | DSG3-coupled beads, scFv-anti-DSG3-GFP binding, flow cytometry; active compounds read low;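 active means binding more than 3 SD below its plate's average and above zero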;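 further: hits lower antibody fragment binding to DSG3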
VLA-4 inh – inhibition in a human VLA-4 binding assay. P13612. VLA-4 expressing cells, ligand binding flow cytometry. inhibition, % (about 7 µM as worked out from the volumes in the protocol). hit rate 0.2% among 330,000. AID 2557; in the data active means inhibition above about 50%
Numbers without * were called inactive.

For CN(C)c1c([N+](=O)[O-])cc(N2C(=O)C=CC2=O)cc1[N+](=O)[O-] the results were DSG3 Ab inh 81.
Cc1cccc(NC(=O)CC2C(=O)NC3CCCCC3N2C(=O)c2ccccc2Cl)c1 (stereo unspecified) was read as NTR1 ag -1, AI-2 QS modul 6, DSG3 Ab inh 89* and VLA-4 inh 20.
Screening COc1ccc(N2CCN(C(=O)c3sc4nc(-c5ccc(F)cc5)cn4c3C)CC2)cc1 returned NTR1 ag 0, AI-2 QS modul 20, DSG3 Ab inh 27* and VLA-4 inh -2.
`CN(C(=O)COC(=O)c1ccc(-c2ccc(O)cc2)cc1)C1CCS(=O)(=O)C1` (stereo unspecified) gave NTR1 ag 2, AI-2 QS modul 1, DSG3 Ab inh 70* and VLA-4 inh 0.
O=C(CC1S/C(=N\S(=O)(=O)c2ccc(F)cc2)N(c2ccccc2)C1=O)Nc1ccccc1 (stereo unspecified) was read as NTR1 ag 2, AI-2 QS modul 24, DSG3 Ab inh 79* and VLA-4 inh 8.
`Cc1ccc(-n2nc3c(c2NC(=O)c2ccc4c(c2)OCO4)CS(=O)C3)c(C)c1` (stereo unspecified) gave NTR1 ag 0, AI-2 QS modul 21, DSG3 Ab inh 102 and VLA-4 inh -13.
`COc1ccc(NC(=O)C[C@H]2C(=O)N(c3ccc(OC)cc3)C[C@@H]2C)cc1` gave DSG3 Ab inh 104.
`C#CC(=O)CC1(CN(Cc2ccccc2)C(=O)OC(C)(C)C)CCCCC1` gave DSG3 Ab inh 108.
For Cc1ccc(S(=O)(=O)N2CCCCC2)cc1NC(=O)Cn1ncc(Cl)c(Cl)c1=O the results were NTR1 ag 0 and VLA-4 inh 22.
`O=C(O)c1ccc(N/N=C/c2ccc(-c3ccc(Br)cc3)o2)cc1` gave NTR1 ag 4, AI-2 QS modul -96*, DSG3 Ab inh 101 and VLA-4 inh -9.
CC1=NN2C(=N)/C(=C\c3cc(C)n(-c4ccccc4)c3C)C(=O)N=C2S1 was read as NTR1 ag 0, AI-2 QS modul 9, DSG3 Ab inh 102 and VLA-4 inh 12.
Screening CCn1cc(C(=O)N2CCCC(C(=O)c3cccc(C(F)(F)F)c3)C2)cn1 (stereo unspecified) returned DSG3 Ab inh 95.
COc1cc(OC)c(NC(=O)c2c(-c3ccccc3)noc2C)cc1Cl was read as NTR1 ag 4, AI-2 QS modul 28, DSG3 Ab inh 70* and VLA-4 inh 3.
Screening COC(=O)c1ccc(OCCOc2ccccc2)cc1 returned NTR1 ag 0, AI-2 QS modul -76*, DSG3 Ab inh 89 and VLA-4 inh -2.
O=[N+]([O-])c1cnc(Sc2ccncn2)c([N+](=O)[O-])c1 was read as DSG3 Ab inh 98.
Screening CN(C(=O)c1ccc(Oc2ccc([N+](=O)[O-])cc2)cc1)C1CCCCC1 returned NTR1 ag 3, AI-2 QS modul 31, DSG3 Ab inh 92* and VLA-4 inh 7.
For CC(C)Cc1cc(C(=O)Nc2cc(Cl)ccc2Cl)no1 the results were NTR1 ag 7, AI-2 QS modul 6, DSG3 Ab inh -39* and VLA-4 inh -8.
COc1c(N2CCNC(C)C2)c(F)cc2c(=O)c(C(=O)O)cn(C3CC3)c12 (stereo unspecified) was read as NTR1 ag 0, AI-2 QS modul 27 and VLA-4 inh 3.
`CC1(C)C(=O)C=CC(=O)C(C)(C)C(=O)C=CC(=O)C(C)(C)C2=CC=C(O2)C(C)(C)C(=O)C=CC1=O` gave DSG3 Ab inh 93.
Screening O=C(Nc1cccc(Cl)c1)OCCOCCOC(=O)Nc1cccc(Cl)c1 returned DSG3 Ab inh 127.
`CC(NC(=O)C(=O)N1CCCCC1)C(c1cccs1)N1CCN(c2ccccc2)CC1` (stereo unspecified) gave NTR1 ag 0, AI-2 QS modul 8, DSG3 Ab inh 109 and VLA-4 inh 11.
Cc1ccc(NC(=O)CSc2nnc(-c3ccc(S(=O)(=O)N4CCCC4)cc3)o2)cc1C was read as NTR1 ag 46*, DSG3 Ab inh 102 and VLA-4 inh 8.
Screening COc1cc(SC)ccc1C(=O)N1CCN(Cc2ccc3c(c2)OCO3)CC1 returned NTR1 ag 2, AI-2 QS modul 6, DSG3 Ab inh 118 and VLA-4 inh 12.
For O=C(O)c1ccc(N/N=C/c2ccc(-c3ccccc3Cl)o2)cc1 the results were NTR1 ag 1, AI-2 QS modul -95*, DSG3 Ab inh 97 and VLA-4 inh -8.
NC(=O)c1ccc(NC(=O)c2ccc3c(c2)CCN3S(=O)(=O)c2ccccc2)cc1 was read as NTR1 ag 2, AI-2 QS modul 18, DSG3 Ab inh 10* and VLA-4 inh 13.
`COc1ccc(CN=CC2=C(O)CNC2=O)cc1` gave NTR1 ag 4, AI-2 QS modul 4, DSG3 Ab inh 111 and VLA-4 inh 3.
`Cc1ccc(CNc2ccccc2C(=O)O)s1` gave NTR1 ag 1, AI-2 QS modul -51, DSG3 Ab inh 101 and VLA-4 inh 3.
For Cc1csc(C(=O)O)c1NC(=O)c1cccc([N+](=O)[O-])c1 the results were NTR1 ag 0, AI-2 QS modul 26, DSG3 Ab inh 43* and VLA-4 inh 26.
COc1cc(OC)c(C(=O)OCC(=O)Nc2cccc(S(=O)(=O)NC3=NCCCCC3)c2)cc1OC was read as DSG3 Ab inh 102.
`O=C(COC(=O)/C=C/c1cccc(F)c1)Nc1ncccn1` gave NTR1 ag 0, AI-2 QS modul -7, DSG3 Ab inh 83* and VLA-4 inh 2.
For COc1ccc(N2CCN(C(=O)COC(=O)/C=C/c3ccc(OC(F)F)cc3)CC2)cc1 the results were NTR1 ag 0, AI-2 QS modul 10, DSG3 Ab inh 90* and VLA-4 inh -12.
COc1ccc(NC(=O)NCc2ccc3c(c2)OCO3)cc1 was read as NTR1 ag -2, AI-2 QS modul 44, DSG3 Ab inh 82* and VLA-4 inh 3.
CCOC(=O)CN1C(=O)/C(=C/c2ccccc2Br)Oc2ccccc21 was read as NTR1 ag 6, AI-2 QS modul 14, DSG3 Ab inh -3.0* and VLA-4 inh -1.
Screening CN1CCCC1=Nc1ccccc1 returned DSG3 Ab inh 107.
For O=[N+]([O-])c1c(Nc2cccc(O)c2)cc(Cl)c2nonc12 the results were NTR1 ag 1, AI-2 QS modul -219*, DSG3 Ab inh 98 and VLA-4 inh 28.
Fc1cccc(CN2CCN(Cc3nc(-c4cnccn4)no3)CC2)c1 was read as NTR1 ag -1, AI-2 QS modul 10, DSG3 Ab inh -16* and VLA-4 inh 3.
`CC(C)c1ccc(NC(=O)CN2C(=O)COc3ccc(S(=O)(=O)N4CCOCC4)cc32)cc1` gave NTR1 ag 1, AI-2 QS modul 21, DSG3 Ab inh 74* and VLA-4 inh 16.
For CCOC(=O)c1ccccc1NC(=O)COC(=O)Cc1ccccc1F the results were NTR1 ag 2 and DSG3 Ab inh 107.
For CCN(CC(=O)NCc1ccc(F)cc1)C(=O)c1cccc(S(=O)(=O)N(C)c2ccc(OC)cc2)c1 the results were DSG3 Ab inh 106.
